Results filed as inconclusive are left out. Active and inactive are the calls of the source. The calls were made as follows, unless noted: active = hit-call score of the fitted dose curve at least 0.9, where 1 is the maximum; inactive = score below 0.9.
Assays:
[1] = CCTE_Padilla_ZF_Score.Position: CCTE's 144 Hour Post-fertilization zebrafish Assay Score for Position, Padilla Lab (AID 2284409)
In short: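 Wild-type zebrafish embryos (with chorions) exposed singly from 6–8 hpf in sealed wells of Hanks' solution at 26C, rinsed at 5 dpf. At 6 dpf, blinded assessors scored abnormal water-column position by brightfield stereomicroscopy, relative to DMSO.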

[2] = CCTE_Padilla_ZF_Score.Living: CCTE's 144 Hour Post-fertilization zebrafish Assay Score for Viability, Padilla Lab (AID 2284410);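 also: larval death at 6 dpf judged by absent heartbeat or coagulation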
In short: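 Wild-type zebrafish embryos were exposed singly from 6–8 hpf in sealed wells of Hanks' solution at 26C, then rinsed at 5 dpf. At 6 dpf, blinded assessors scored mortality (no heartbeat or coagulation) by stereomicroscopy, fitted against DMSO.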

[3] = CCTE_Padilla_ZF_Score.General: CCTE's 144 Hour Post-fertilization zebrafish Assay Score for General Malformation, Padilla Lab (AID 2284411)
In short: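 Wild-type zebrafish embryos were plated singly at 6-8 hpf in 10% Hanks' and exposed in sealed wells at 26C until rinsed on 5 dpf. At 6 dpf two blinded assessors scored mortality, hatching and malformations by stereomicroscopy; gain-of-signal versus DMSO.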

[4] = CCTE_Padilla_ZF_Score.Tail: CCTE's 144 Hour Post-fertilization zebrafish Assay Score for Tail Malformation, Padilla Lab (AID 2284414)
In short: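 Wild-type zebrafish embryos, one per well in 200 uL 10% Hanks', dosed at 6-8 hpf, sealed, and kept at 26 C on a 14:10 h light cycle. Chemical was rinsed out at 5 dpf. Blinded brightfield scoring of tail defects followed at 6 dpf.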

[5] = CCTE_Padilla_ZF_Score.Blood_pooling: CCTE's 144 Hour Post-fertilization zebrafish Assay Score for Blood Pooling, Padilla Lab (AID 2284415)
In short: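 Wild-type outbred zebrafish embryos, one per well in 10% Hanks', exposed from 6–8 hpf in sealed plates at 26C on 14:10 h light:dark, rinsed at 5 dpf. Blinded stereomicroscope scoring of blood pooling at 6 dpf; gain-of-signal versus DMSO.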

[6] = CCTE_Padilla_ZF_Score.Any: CCTE's 144 Hour Post-fertilization zebrafish Assay Score for Any Mortality or Malformation, Padilla Lab (AID 2284416)
In short: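 Wild-type zebrafish embryos with chorions, one per well in 10% Hanks' from 6–8 hpf, dosed in sealed plates at 26 C, 14:10 h light:dark; rinsed at 5 dpf; blinded scoring at 6 dpf for death or malformation, versus DMSO.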

[7] = system: SRY-box transcription factor 2 (SOX2) Protein Expression, Deisenroth Lab, SOX2 (gene 6657); experiment: CCTE_Deisenroth_DEVTOX-GLR_Endo_SOX2: CCTE's DevTox GLR-Endo Assay Evaluation of SRY-box transcription factor 2 (SOX2) Protein Expression, Deisenroth Lab (AID 2284412; active = hit-call score of the fitted dose curve at least 0.9, where 1 is the maximum)
In short: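 RUES2-GLR human pluripotent cells were seeded 24 h, then differentiated 48 h with two chemical exposures 24 h apart. Cells were fixed, nuclei stained and imaged by high-content microscopy. Endpoint is %SOX2+ cells over cell count, minus 0.2% DMSO control; 10-point series 1 nM–200 uM.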

[8] = system: SRY-box transcription factor 17 (SOX17) Protein Expression, Deisenroth Lab, SOX17 (gene 64321); experiment: CCTE_Deisenroth_DEVTOX-GLR_Endo_SOX17: CCTE's DevTox GLR-Endo Assay Evaluation of SRY-box transcription factor 17 (SOX17) Protein Expression, Deisenroth Lab (AID 2284413)
In short: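 Seed RUES2-GLR cells 24 h; start endoderm differentiation; dose at 0 and 24 h (1 nM - 200 uM, 10 points); fix at 48 h, stain nuclei, image 5 fields/well; compute SOX17+/total cells vs 0.2% DMSO.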

[9] = CCTE_Deisenroth_DEVTOX-GLR_Endo_CellCount: Viability Assessment in CCTE's DevTox GLR-Endo Assay, Deisenroth Lab (AID 2284420)
In short: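 RUES2-GLR human pluripotent cells seeded 24 h, then differentiated 48 h with two chemical exposures at 24 h intervals (10-point, 1 nM - 200 uM). Fixed, nuclear-stained, imaged; nuclei counts give % change in cell count versus 0.2% DMSO.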

[10] = system: Brachyury (BRA) Protein Expression, TBXT (gene 6862); experiment: CCTE_Deisenroth_DEVTOX-GLR_Endo_BRA: CCTE's DevTox GLR-Endo Assay Evaluation of Brachyury (BRA) Protein Expression, Deisenroth Lab (AID 2284417)
Experimental: CCTE_Deisenroth_DEVTOX-GLR_Endo assay is a cell-based, multiplex-readout assay that uses RUES2-GLR, a human pluripotent cell line, with measurements taken at 48 hours after chemical dosing in a 384-well microplateCCTE_Deisenroth_DEVTOX-GLR_Endo_BRA is 1 of 4 assay components calculated from the CCTE_Deisenroth_DEVTOX-GLR_Endo assay and it measures the percentage of cells in an mesoderm state. Using a type of inducible fluorescent protein reporter, gain-of-signal activity can be used to understand changes in gene expression with fluorescent microscopy. The percentage of BRA+ cells are determined by calculating the number of BRA+ cells divided by the cell count. To generalize the intended target to other relatable targets, this assay component is annotated to the transcription factor intended target family, where the subfamily is T-box protein.Data from the assay component CCTE_Deisenroth_DEVTOX-GLR_Endo_BRA was analyzed as 1 assay endpoint. The endpoint is the percent BRA+ cell population minus the 0.2% DMSO control in the CCTE_Deisenroth_DEVTOX-GLR_Endo assay. Furthermore, this assay endpoint can be referred to as a secondary readout, because this assay has produced multiple assay endpoints where this one serves as a measure of mesoderm differentiation.
All assay protocols are aligned to the DevTox GLR-Endo assay workflow. […]

For `C=C(F)C(=O)OC(C(F)(F)F)C(F)(F)F`, the outcome [1] was “inactive”, the outcome [2] was “inactive” and the outcome [3] was “inactive”. The outcome [4] was “inactive”, the outcome [5] was “inactive” and the outcome [6] was “inactive”.
For `O=S(=O)(O)C(F)(F)C(F)(F)OC(F)(F)C(F)(F)F`, the outcome [1] was “inactive”, the outcome [2] was “inactive” and the outcome [3] was “inactive”. The outcome [4] was “inactive”, the outcome [5] was “inactive” and the outcome [6] was “inactive”.
In the case of `CCOC(=O)C=Cc1ccccc1`, the outcome [3] is reported as “inactive”.
With `CC(C)Cc1ccc(C(C)C(=O)O)cc1` (stereo not given) the outcome [7] was “inactive”, the outcome [8] was “inactive” and the outcome [9] was “inactive”.
With `CCC(=O)OC/C=C(\C)CCC=C(C)C` the AC50 [3] was 27.3 µM (active).
With `OCC(F)(OC(F)(F)C(F)(OC(F)(F)C(F)(F)C(F)(F)F)C(F)(F)F)C(F)(F)F` (stereo not given) the outcome [1] was “inactive”, the AC50 [2] was 35.4 µM (active) and the outcome [3] was “inactive”. For the same compound, the outcome [4] was “inactive”, the outcome [5] was “inactive” and the AC50 [6] was 31.8 µM (active).
With `O=C(O)c1ccccc1O` the outcome [8] was “inactive”, the outcome [10] was “inactive” and the outcome [9] was “inactive”.
For `CCCCCCCCCCCCS`, the outcome [3] was “inactive”.
In the case of `CC1=CC(C)C(C=O)C(C)C1` (stereo not given) (tested in a mixture with another compound), the outcome [3] is reported as “inactive”.
In the case of `C=C(C)C(=O)OCCC(F)(F)C(F)(F)C(F)(F)C(F)(F)C(F)(F)C(F)(F)C(F)(F)C(F)(F)F`, the outcome [1] is reported as “inactive”, the outcome [2] is reported as “inactive” and the outcome [3] is reported as “inactive”. The outcome [4] was “inactive”, the outcome [5] was “inactive” and the outcome [6] was “inactive”.
With `O=C(O)C(F)(F)C(F)(F)C(F)(F)C(F)(F)C(F)(F)C(F)(F)C(F)(F)C(F)F` the outcome [1] was “inactive”, the outcome [2] was “inactive” and the outcome [3] was “inactive”. The outcome [4] was “inactive”, the outcome [5] was “inactive” and the AC50 [6] was 88.5 µM (active).
For `C=C1CC[C@H]2O[C@]2(C)CC[C@@H]2[C@@H]1CC2(C)C`, the AC50 [3] was 65.4 µM (active).
With `CC(=O)CCC=C(C)CCC=C(C)C` the outcome [3] was “inactive”.
For `CCCCCCCCCC(=O)OCC`, the outcome [3] was “inactive”.
In the case of `O=C(O)C(F)(F)OC(F)(F)C(F)(F)OC(F)(F)C(F)(F)C(F)(F)C(F)(F)F`, the outcome [1] is reported as “inactive”, the AC50 [2] is reported as 81.2 µM (active) and the AC50 [3] is reported as 81.3 µM (active). The outcome [4] was “inactive”, the outcome [5] was “inactive” and the outcome [6] was “inactive”.
For `CCOC(=O)CCCCCCCCC(=O)OCC`, the outcome [3] was “inactive”.

Reference: PubChem BioAssay (EPA / NIEHS)
